Sampled rows, rich in hits. Any-hit rate of the full collection: about 3.6%.
IkB signaling: IkB pathway inhibition in ABC-DLBCL cells; ABC-DLBCL IkBa-CBG/CBR dual luciferase ratio, 4 h; response scale: scaled: untreated 0%, proteasome inhibitor 100%; Potency, µM (doses to about 57.1 µM), inactives show top-dose IkBa stabilization activation; actives 0.04% (n = 110,000); AID 445; active = well fitted curve in the direction sought with a large enough effect in the signal ratio, not every such curve was filed as active; inconclusive = small, poorly fitted or top-dose-only effect, or a change in a side signal; the % refers to the signal ratio;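 also: the direction sought is a rising ratio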
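In this assay, an IκBα–CBG68 fusion accumulates when IKK-driven degradation is blocked; native CBR normalizes for cell number. OCI-Ly3 cells were treated 4 h with compound and doxycycline, then green and red light read after Chroma-Glo addition.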
TSHR agonist: activates the human thyroid stimulating hormone receptor. Potency, µM (doses to about 57.1 µM), without a hit: top-dose activation, most hits filed as activators. AID 926. P16473. HEK293-CNG-TSHR cells (CNG channel as cAMP sensor), membrane potential dye, cAMP. actives 0.48% (n = 73,000); active = well fitted activation curve with a large enough effect in the main read-out, with a control signal flat, not every such curve was filed as active; inconclusive = small, poorly fitted or top-dose-only effect, or a change in a side signal; inactive = no such curve, though single readings can be large or run the other way; % of control where 0% means no effect;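 also: the control signal comes from parental cells without the receptor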
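HEK 293 cells stably expressing TSHR and a modified CNG channel, with CNG-only parental cells as counterscreen, were preloaded 60 min at room temperature with membrane potential dye containing 100 uM RO 20-1724. Compound exposure was 30 min, and depolarization was read as fluorescence at 590 nm.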
CRE-bla Fsk: CRE-bla signaling modulation under forskolin stimulation; CHO CRE-bla reporter (cAMP response element driving beta-lactamase), forskolin EC10, beta-lactamase ratio; Potency, µM (doses to about 38.2 µM), for the others: at the highest dose activity change, negative = inhibition, usual class: activators; actives 2.5% (n = 71,000); active = well fitted activation curve with a large enough effect in the signal ratio, with a control signal flat, not every such curve was filed as active; inconclusive = small, poorly fitted or top-dose-only effect, or effect the other way, or a change in a side signal; the % refers to the signal ratio; also: % of control where 0% means no effect
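The 460nm/530nm emission ratio after CCF4 loading defined %Activity, from which AC50 values were obtained. CRE-bla CHO cells received compound dilution series together with an EC10 level of NKH 477 for 3 hours at 37 degrees Celsius.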
ERK AVP block: inhibitors of vasopressin-stimulated ERK signaling pathway; actives 0.99% (n = 72,000); Potency, µM (titrated, usually from 57.5 µM), for the others: top-dose activity, negative = inhibition, hits mostly inhibitors; HEK293-V1b, vasopressin-stimulated pERK AlphaScreen; also: % is scaled to controls: 0 for no effect and ±100 for the full control effect; nearly all actives have a fitted effect of over 55% in size
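Overnight-seeded V1b-HEK293 cells in 1% FBS got compound, then vasopressin (25 nM final, 5 min, 37C), then lysis buffer. AlphaScreen detection of phospho-ERK; activity normalized to basal and full-stimulation controls.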
HEK293 cAMP ctrl: parental HEK293 cAMP activation (counter-screen). actives 2.5% (n = 73,000). parental HEK293 CNG cAMP sensor, membrane potential fluorescence. Potency, µM (doses to about 57.1 µM), for inactives: at the highest dose activation, actives largely listed as activators; also: % of control where 0% means no effect; nearly all actives have a fitted effect of over 55% in size
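Parental HEK 293 cells stably expressing a modified CNG channel (no TSHR) report cAMP rise as membrane depolarization. Membrane potential dye with 100 uM RO 20-1724 was loaded for 60 min at room temperature, then compound added for 30 min; fluorescence read at 590 nm.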
Starred values were filed as active, the others as inactive; [ ] = another dose, or the depositor's remark. Unless noted, calls follow the shape of the dose curve; as a rule, active = well fitted curve in the direction sought with a large enough effect; inconclusive = small, poorly fitted or top-dose-only effect, or another doubt; inactive = no such curve, though single readings can be large; an effect the other way counts as inactive or inconclusive. Potency is read from the fitted curve at half-maximal effect.

Results for O=C(c1ccccc1C(=O)N1CCN(c2ccc(F)cc2)CC1)N1CCN(c2ccc(F)cc2)CC1 ?
IkB signaling: inconclusive; TSHR agonist: -11%; CRE-bla Fsk: inconclusive; ERK AVP block: 40µM*; HEK293 cAMP ctrl: 11%

How did CCSc1nnc(-c2cccc(S(=O)(=O)N(C)C)c2)n1-c1cc(OC)ccc1OC do in these assays?
IkB signaling: 1%; TSHR agonist: inconclusive; CRE-bla Fsk: 14%; ERK AVP block: 11%; HEK293 cAMP ctrl: 5µM*

Results for Cc1cc(O)c(-c2cc(C(=O)Nc3ccc(S(=O)(=O)N4CCOCC4)cc3)[nH]n2)cc1C ?
IkB signaling: inconclusive; TSHR agonist: -30%; CRE-bla Fsk: inconclusive; ERK AVP block: 25µM*; HEK293 cAMP ctrl: -12%

How did O=C(CSCc1cnn(-c2ccccc2)c1-n1cccc1)NCc1ccc2c(c1)OCO2 do in these assays?
IkB signaling: inconclusive; TSHR agonist: inconclusive; CRE-bla Fsk: 10%; ERK AVP block: 22%; HEK293 cAMP ctrl: 32µM*

How did COc1ccc(OC)c(NC(=O)CSc2nnc(CCCO)n2-c2ccccc2)c1 do in these assays?
IkB signaling: 4%; TSHR agonist: 5%; CRE-bla Fsk: inconclusive; ERK AVP block: -4%; HEK293 cAMP ctrl: 1%

How did Cc1cc(Nc2nc3ccccc3[nH]c2=O)n(-c2ccccc2)n1 do in these assays?
IkB signaling: inconclusive; TSHR agonist: inconclusive; CRE-bla Fsk: inconclusive; ERK AVP block: -17%; HEK293 cAMP ctrl: inconclusive

Results for CCOc1ccc(OCC)c(NC(=O)C2COc3ccccc3O2)c1 (stereo unspecified) ?
IkB signaling: 0%; TSHR agonist: inconclusive; CRE-bla Fsk: 28%; ERK AVP block: 12%; HEK293 cAMP ctrl: 32µM*

What do the screens show for `Cn1c(C(=O)NCCCN2CCCC2=O)cc2c(=O)n3ccccc3nc21`?
IkB signaling: -2%; TSHR agonist: 3%; CRE-bla Fsk: 5µM*; ERK AVP block: 11%; HEK293 cAMP ctrl: -1%

How did Cc1ccc(O)c(-c2cc(C(=O)Nc3ccc(S(=O)(=O)N4CC(C)OC(C)C4)cc3)[nH]n2)c1 (stereo unspecified) do in these assays?
IkB signaling: -1%; TSHR agonist: -18%; CRE-bla Fsk: inconclusive; ERK AVP block: inconclusive; HEK293 cAMP ctrl: -5%

How did c1ccc(CCc2ccccc2-c2nc(-c3cccnc3)no2)cc1 do in these assays?
IkB signaling: -2%; TSHR agonist: inconclusive; CRE-bla Fsk: 3.2µM*; ERK AVP block: 3%; HEK293 cAMP ctrl: inconclusive

What do the screens show for `O=C(c1cc2nc(-c3ccccc3)cc(-c3ccccc3)n2n1)N1CCN(C(=O)c2ccco2)CC1`?
IkB signaling: inconclusive; TSHR agonist: inconclusive; CRE-bla Fsk: 3.2µM*; ERK AVP block: -10%; HEK293 cAMP ctrl: inconclusive

How did CCOC(=O)c1[nH]c(CSc2nnnn2-c2ccccc2C)c(C(=O)OCC)c1C do in these assays?
IkB signaling: 0%; TSHR agonist: inconclusive; CRE-bla Fsk: 2.5µM*; ERK AVP block: 11%; HEK293 cAMP ctrl: inconclusive

Results for CN1CC[C@@]2(CCCN(C(=O)c3cc(C(F)(F)F)cc(C(F)(F)F)c3)C2)C1 ?
IkB signaling: 1%[11.4 µM]; TSHR agonist: -1%; CRE-bla Fsk: -6%; ERK AVP block: -9%; HEK293 cAMP ctrl: -12%

What do the screens show for `COc1cc(-c2nc(-c3cccc(C)c3)no2)cc(OC)c1OC`?
IkB signaling: inconclusive; CRE-bla Fsk: 0.79µM*; ERK AVP block: -7%; HEK293 cAMP ctrl: 19%[11.4 µM]

How did O=C(Nc1ccc2oc(-c3cc(Br)ccc3Cl)nc2c1)c1cc2ccccc2o1 do in these assays?
IkB signaling: -1%

Results for CN(Cc1ccco1)c1ncnc2ccc(-c3ccccc3Cl)cc12 ?
IkB signaling: -1%[11.4 µM]; TSHR agonist: inconclusive; CRE-bla Fsk: inconclusive; ERK AVP block: inconclusive; HEK293 cAMP ctrl: inconclusive

Results for CCCc1c(O)nc(SCc2ccccc2)[nH]c1=O ?
IkB signaling: -6%; TSHR agonist: 19%; CRE-bla Fsk: -18%; ERK AVP block: -1%; HEK293 cAMP ctrl: 13%

Results for O=c1c2ccccc2n2c(-c3ccc(Cl)cc3)nnc2n1CCc1ccccc1 ?
IkB signaling: 6%

High-throughput results: PubChem BioAssay, National Center for Advancing Translational Sciences (NCATS)
